Records with an inconclusive call do not appear. A call without a number means that no potency is given here. Unmarked numbers belong to inactive results. Calls of active or inactive are those of the source. Calls follow the shape of the dose curve; as a rule, active = well fitted cell-killing curve with a large enough effect; inconclusive = small, poorly fitted or top-dose-only effect; inactive = no such curve, though single readings can be large or run the other way.
Columns and labels:
[1] = qHTS of pediatric cancer cell lines to identify multiple opportunities for drug repurposing: Primary screen for Rh30 cells (AID 1347107); also: series mostly up to about 46 µM; nearly all actives have a fitted effect of over 75% in size
Method in brief: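 Viability after 48 h compound treatment at 37C, 500-1,000 cells/well, read as ATP luminescence with CellTiter-Glo. Primary screens used 11-point (MIPE, 0.78 nM-46 µM) or 8-point (NPC, 0.59 nM-46 µM) final concentrations; follow-up screens used 11-point dilutions.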

[2] = qHTS of pediatric cancer cell lines to identify multiple opportunities for drug repurposing: Primary screen for Rh41 cells (AID 1347108); also: nearly all actives have a fitted effect of over 70% in size; also: potency is read from the fitted curve at half-maximal effect;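 as to activity change, negative = cytotoxic: series mostly up to about 46 µM; luminescence drop marks cytotoxic hits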
Method in brief: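 CRCs from 8- or 11-point titrations (lowest final 0.59 nM NPC, 0.78 nM MIPE). Cell viability: CellTiter-Glo after 48 h incubation, 15 min room-temperature development, luminescence imaging.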

SMILES	Potency [1]	Potency [2]	activity change, negative = cytotoxic [1]	activity change, negative = cytotoxic [2]
CCOC(=O)COc1ccc2c(C)c(CCN(CC)CC)c(=O)oc2c1Cl	inactive	inactive	–	–
Cc1ccnc(NS(=O)(=O)c2ccc(N)cc2)n1	inactive	inactive	–	–
CCCCN1CCCC1C(=O)Nc1c(C)cc(C)cc1C (configuration not stated)	inactive	inactive	–	–
C[C@]12CCC(=O)C=C1[C@@H]1C[C@@H]1[C@H]1[C@@H]3[C@@H]4C[C@@H]4[C@@]4(CCC(=O)O4)[C@@]3(C)CC[C@@H]12	inactive	inactive	–	–
CCCCCCCCCCCCCCCCCC(=O)OCC(O)CO (configuration not stated)	inactive	inactive	–	–
O=C1c2ccccc2C(=O)C1c1ccccc1	inactive	inactive	–	–
CC(O)C(=O)O (configuration not stated)	inactive	inactive	–	–
c1ccc(OCc2ccc(CCCN3CCOCC3)cc2)cc1	inactive	inactive	–	–
NCCc1ccn[nH]1	inactive	inactive	–	–
Cc1c(F)c(N2CCNC(C)C2)cc2c1c(=O)c(C(=O)O)cn2C1CC1 (configuration not stated)	inactive	inactive	–	–
COc1cc(/C=C/C(=O)O[C@H]2CC[C@]34C[C@]35CC[C@]3(C)[C@@H]([C@H](C)CCC=C(C)C)CC[C@@]3(C)[C@@H]5CC[C@H]4C2(C)C)ccc1O	inactive	inactive	–	–
Nc1ccn([C@@H]2O[C@H](CO)[C@@H](O)C2(F)F)c(=O)n1	inactive	inactive	–	–
Cc1ccc(C(=O)C(C)CN2CCCCC2)cc1 (configuration not stated)	inactive	inactive	–	–
C/C=C/c1ccc(OC)cc1	inactive	inactive	–	–
CN1[C@@H]2CC[C@H]1CC(OC(=O)c1c[nH]c3ccccc13)C2 (some centres not stated)	inactive	inactive	–	–
CO/N=C1\CN(c2nc3c(cc2F)c(=O)c(C(=O)O)cn3C2CC2)CC1CN (configuration not stated)	inactive	inactive	–	–
Cc1ccccc1C(=O)Nc1ccc(C(=O)N2CCCC(N(C)C)c3ccccc32)cc1 (configuration not stated)	inactive	16.8 µM (active)	–	–
Oc1c(Cl)cc(Cl)cc1Sc1cc(Cl)cc(Cl)c1O	inactive	inactive	–	–
CN(C)CCCOc1nn(Cc2ccccc2)c2ccccc12	inactive	inactive	–	–
OC(CCN1CCCCC1)(c1ccccc1)c1ccccc1	inactive	inactive	–	–
O=C(OCCOCCO)c1ccccc1Nc1cccc(C(F)(F)F)c1	inactive	inactive	–	–
O=C(O)CCCCC(=O)O	inactive	inactive	–	–
COC(=O)[C@@H]1CC2=CC(=O)CC[C@]2(C)[C@@]23O[C@@H]2C[C@@]2(C)[C@@H](CC[C@@]24CCC(=O)O4)[C@H]13	inactive	inactive	–	–

SMILES	Potency [1]	Potency [2]	activity change, negative = cytotoxic [1]	activity change, negative = cytotoxic [2]
CC[N+](CC)(CCNC(=O)C(=O)NCC[N+](CC)(CC)Cc1ccccc1Cl)Cc1ccccc1Cl	inactive	inactive	–	–
Nc1nc2ncc(CNc3ccc(C(=O)N[C@@H](CCC(=O)O)C(=O)O)cc3)nc2c(=O)[nH]1	inactive	inactive	–	–
CCOC(=O)c1cccc(N)c1	inactive	inactive	–	–
CC(Cc1ccccc1)(NC(=O)CN)c1ccccc1 (configuration not stated)	inactive	inactive	–	–
O=c1ccc2ccccc2o1	inactive	inactive	–	–
CC1(C)O[C@@H]2C[C@H]3[C@@H]4C[C@H](F)C5=CC(=O)C=C[C@]5(C)[C@H]4[C@@H](O)C[C@]3(C)[C@]2(C(=O)CO)O1	inactive	inactive	–	–
O=C(Nc1ccc(Cl)c(Cl)c1)C1CC1	inactive	inactive	–	–
C[C@@H](CN(C)C)CN1c2ccccc2Sc2ccccc21	inactive	inactive	–	–
CCN1CCC[C@H]1CNC(=O)c1c(OC)ccc(Br)c1OC	inactive	inactive	–	–
Oc1cc(O)c2c(c1)O[C@H](c1ccc(O)c(O)c1)[C@H](O)C2	inactive	inactive	–	–
CN1CCN(C(c2ccccc2)c2ccccc2)CC1	inactive	inactive	–	–
COc1c2occc2c(OC)c2c(=O)cc(C)oc12	inactive	inactive	–	–
OC[C@H]1O[C@H](O[C@]2(CCl)O[C@H](CCl)[C@@H](O)[C@@H]2O)[C@H](O)[C@@H](O)[C@H]1Cl	inactive	inactive	–	–
COc1cccc2c1C(=O)c1c(O)c3c(c(O)c1C2=O)C[C@@](O)(C(C)=O)C[C@@H]3O[C@H]1C[C@H](N)[C@H](O)[C@H](C)O1	inactive	0.75 µM (active)	–	–
CC(C)N=C(N)/N=C(\N)Nc1ccc(Cl)cc1	inactive	inactive	–	–
CNC(=O)CN(CCN(CCN(CC(=O)[O-])CC(=O)NC)CC(=O)[O-])CC(=O)[O-].O.[Gd+3]	inactive	inactive	–	–
CCN(CCCCOC(=O)c1ccc(OC)c(OC)c1)C(C)Cc1ccc(OC)cc1 (configuration not stated)	inactive	inactive	–	–
CCCCCC=CCC=CCCCCCCCC(=O)OCC	inactive	inactive	–	–
C/C=C(/C(=C/C)c1ccc(O)cc1)c1ccc(O)cc1	inactive	inactive	–	–
CC(C)NC[C@@H](O)COc1cccc2ccccc12	inactive	inactive	–	–
COc1cc(N)c(Cl)cc1C(=O)NC1CCN(CCCOc2ccc(F)cc2)CC1OC (configuration not stated)	inactive	inactive	–	–
CC(C)COC(=O)c1ccc(N)cc1	inactive	inactive	–	–
CCCC(=O)Nc1ccc(OCC(O)CNC(C)C)c(C(C)=O)c1 (configuration not stated)	inactive	inactive	–	–

SMILES	Potency [1]	Potency [2]	activity change, negative = cytotoxic [1]	activity change, negative = cytotoxic [2]
CCC(=O)c1c(O)cc(O)cc1O	inactive	inactive	–	–
Cc1cc2c(cc1CC(=O)c1sccc1S(=O)(=O)Nc1onc(C)c1Cl)OCO2	inactive	inactive	–	–
N[C@H](Cc1c[nH]c2ccccc12)C(=O)O	inactive	inactive	–	–
CCCCCCc1ccc(O)cc1O	inactive	inactive	–	–
COc1ccc(C2C(=O)c3ccccc3C2=O)cc1	inactive	inactive	–	–
CCN(CCCc1ccccc1)CCCc1ccccc1	inactive	inactive	–	–
CC(=O)OCC(=O)NCCCOc1cccc(CN2CCCCC2)c1	inactive	inactive	–	–
CC(C)=CCC1C(=O)N(c2ccccc2)N(c2ccccc2)C1=O	inactive	inactive	–	–
CCCCc1nc(Cl)c(CO)n1Cc1ccc(-c2ccccc2-c2nn[nH]n2)cc1	inactive	inactive	–	–
Cc1ncc(CSSCc2cnc(C)c(O)c2CO)c(CO)c1O	inactive	inactive	–	–
C=C1C(=C/C=C2\CCC[C@]3(C)[C@@H]([C@H](C)/C=C/[C@@H](O)C4CC4)CC[C@@H]23)C[C@@H](O)C[C@@H]1O	inactive	inactive	–	–
C#C[C@]1(O)CC[C@H]2[C@@H]3CCC4=CC(=O)CC[C@@H]4[C@H]3CC[C@@]21C	inactive	inactive	–	–
Clc1ccc2c(c1)CCc1cccnc1C2=C1CCNCC1	inactive	inactive	–	–
C[C@]12CC[C@@H]3c4ccc(O)cc4CC[C@H]3[C@@H]1C[C@@H](O)[C@@H]2O	inactive	inactive	–	–
O=C(O)CNC(=O)c1ccccc1	inactive	inactive	–	–
NC[C@H]1O[C@H](O[C@H]2[C@H](O[C@@H]3O[C@H](CO)[C@@H](O)[C@H]3O)C(O)[C@H](N)C[C@@H]2N)[C@H](N)[C@@H](O)[C@@H]1O (some centres not stated)	–	–	23.6% [at 9.22 µM]	34.8% [at 9.22 µM]
CCn1cc(C(=O)O)c(=O)c2cnc(N3CCCC3)nc21	–	–	8.92% [at 9.22 µM]	12.6% [at 9.22 µM]
CC(C)(C)NC(=O)[C@@H]1CN(Cc2cccnc2)CCN1C[C@@H](O)C[C@@H](Cc1ccccc1)C(=O)N[C@H]1c2ccccc2C[C@H]1O	inactive	inactive	–	–
CCCCOc1cc(C(=O)NCCN(CC)CC)c2ccccc2n1	inactive	inactive	–	–
CN1CCC(=C2c3ccccc3Sc3ccccc32)CC1	inactive	inactive	–	–
NCCC(O)(P(=O)(O)O)P(=O)(O)O	inactive	inactive	–	–
CC(O)(P(=O)(O)O)P(=O)(O)O	inactive	inactive	–	–
NC[C@H]1O[C@H](O[C@H]2[C@H](O)[C@@H](O[C@H]3O[C@H](CO)[C@@H](O)[C@H](N)[C@H]3O)[C@H](N)C[C@@H]2N)[C@H](N)[C@@H](O)[C@@H]1O	inactive	inactive	–	–

SMILES	Potency [1]	Potency [2]	activity change, negative = cytotoxic [1]	activity change, negative = cytotoxic [2]
CC(C)(CO)[C@@H](O)C(=O)NCCCO	inactive	inactive	–	–
CCCOC(C(=O)OC1CCN(C)CC1)(c1ccccc1)c1ccccc1	inactive	inactive	–	–
Nc1ccc(/C=C/c2ccc(N)cc2S(=O)(=O)O)c(S(=O)(=O)O)c1	–	–	24.6% [at 0.597 µM]	37.3% [at 0.597 µM]
CC(=O)Oc1ccc(C(=C2CCCCC2)c2ccc(OC(C)=O)cc2)cc1	inactive	inactive	–	–
CC(=O)c1ccc2c(c1)N(CCCN1CCC(CCO)CC1)c1ccccc1S2	inactive	inactive	–	–
COc1cc(C(=S)N2CCOCC2)cc(OC)c1OC	inactive	inactive	–	–
CN(C)CC/C=C1/c2ccccc2COc2ccc(CC(=O)O)cc21	inactive	inactive	–	–
CN1C(CCl)Nc2cc(Cl)c(S(N)(=O)=O)cc2S1(=O)=O (configuration not stated)	inactive	inactive	–	–
Cc1ccc(Nc2c(F)cccc2Cl)c(CC(=O)O)c1	inactive	inactive	–	–
COc1cc(OC)cc(OC)c1	inactive	inactive	–	–
OCc1ccccc1O	inactive	inactive	–	–
Cc1c(C(N)=O)cc([N+](=O)[O-])cc1[N+](=O)[O-]	inactive	inactive	–	–
COc1cc2c(cc1OC)C(=O)C(CC1CCN(Cc3ccccc3)CC1)C2 (configuration not stated)	inactive	inactive	–	–
CC(=O)CC(c1ccc([N+](=O)[O-])cc1)c1c(O)c2ccccc2oc1=O (configuration not stated)	inactive	inactive	–	–
CN(C(=O)CN(CCO)CC(=O)N(C)C(C)(C)Cc1ccccc1)C(C)(C)Cc1ccccc1	inactive	inactive	–	–
CN(C)CCOc1ccccc1Cc1ccccc1	inactive	inactive	–	–
CCCN1CCCC[C@H]1C(=O)Nc1c(C)cccc1C	inactive	inactive	–	–
O=C1OCCN1/N=C/c1ccc([N+](=O)[O-])o1	inactive	inactive	–	–
CCN(CC)C(=O)/C(C#N)=C/c1cc(O)c(O)c([N+](=O)[O-])c1	inactive	inactive	–	–
CCCCCCCCCCCCCCNCCO	inactive	inactive	–	–
CC1=C(C(=O)O)N2C(=O)[C@@H](NC(=O)[C@H](N)c3ccc(O)cc3)[C@H]2SC1	inactive	inactive	–	–
CCOC(=O)OC(C)OC1=C(C(=O)Nc2ccccn2)N(C)S(=O)(=O)c2ccccc21 (configuration not stated)	inactive	inactive	–	–

Source: PubChem BioAssay (NCATS)
